Screening data as filed in PubChem BioAssay.
Shown are actives, neighbours in structure and some others; about 19% of the full set was active somewhere.
DT40 TDP1 no CPT – qHTS for Inhibitors of human tyrosyl-DNA phosphodiesterase 1 (TDP1): qHTS in cells in absence of CPT | DT40 Tdp1-/- hTDP1 cells, no CPT, ATP luminescence, 48 h | Potency, µM (top dose mostly 46.2 µM), inactives show top-dose activity change, negative = growth inhibition, hits mostly inhibitors | 420,000 compounds, 15% hits | AID 686978, 2013; also: potency is read from the fitted curve at half-maximal effect; nearly all actives have a fitted effect of over 55% in size
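Chicken DT40 Tdp1-/- cells complemented with human TDP1, screened without camptothecin (DMSO vehicle only), 400 cells/well. Compounds pin-transferred, cells incubated at 37 °C for at least 48 hr. Growth read as ATP-dependent luminescence (CellTiter-Glo, 30 min at RT).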
IL-1B inflam inh – inhibitors of inflammasome signaling (IL-1 beta secretion). THP-1 LPS/ATP IL-1B secretion, AlphaLISA, 16 h; stronger effect = lower value. activity change, % at 57.5 µM. 360,000 compounds, 4.7% hits; in the data active = activity change below about -50%; inconclusive = mostly about -30% to -49%
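Secreted IL-1B measured by AlphaLISA bead assay after 16 h compound exposure of THP-1 cells; compounds (final up to 57.5 uM) added 1 h before LPS (250 ng/mL) and ATP (1.25 mM) stimulation; lower signal means less secretion.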
HT1080NT lethal – kills 2HG-producing HT-1080-NT fibrosarcoma cells; HT-1080-NT fibrosarcoma viability, CellTiter-Glo ATP luminescence, 48 h; AID 686970; 360,000 compounds, 1.6% hits; Potency, µM (doses to about 46.1 µM), for the others: top-dose activity, negative = less viability, hits mostly cytotoxic;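 also: NT is the 2HG producing partner of a matched IDH1 knockdown line; potency is read from the fitted curve at half-maximal effect; 0% = DMSO-treated cells and -100% = media-only wells without cells; nearly all actives have a fitted effect of over 55% in size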
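Toxicity toward the 2HG-producing NT line was scored as %Activity, normalised to DMSO and no-cell wells, from CellTiter-Glo luminescence after 48 hours' treatment.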
HT1080 IDH1KD tx – kills HT-1080 cells with IDH1 knockdown; 360,000 compounds, 2% hits; HT-1080 IDH1 knockdown viability, ATP luminescence, 48 h; Potency, µM (top dose mostly 46.1 µM), inactives show top-dose activity, negative = toxicity, hits mostly cytotoxic;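 also: potency is read from the fitted curve at half-maximal effect; 0% = DMSO wells and -100% = cell-free medium wells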
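Using the IDH1-knockdown HT-1080 line run in the same batch and compound series as the NT line, viability after 48 h at 37 °C was determined by CellTiter-Glo luminescence and expressed as % activity.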
TDP1 cell CPT – growth inhibition of DT40 Tdp1-/-;hTDP1 cells with camptothecin (screen for TDP1 inhibitors). chicken DT40 Tdp1-/-;hTDP1 cells + 20 nM CPT, ATP luminescence, 48 h. Potency, µM (doses to about 46.2 µM), for inactives: at the top dose activity change, negative = growth inhibition, actives largely listed as inhibitors. 420,000 compounds, 12% hits. AID 686979; also: potency is read from the fitted curve at half-maximal effect; nearly all actives have a fitted effect of over 55% in size
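Chicken DT40 Tdp1-/- cells complemented with human TDP1, 400 cells/well, exposed to compounds plus 20 nM camptothecin for at least 48 h at 37 C; viability read as ATP content by CellTiter-Glo luminescence.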
ELG1 DNA repair – ELG1-dependent DNA repair inhibition. HEK293T ELG1-luciferase reporter, luminescence, 16 h; DNA damage induced by 5-fluorouridine. Potency, µM (doses to about 46.1 µM), for inactives: at the top dose activity change, negative = inhibition, usual class: inhibitors. 330,000 compounds, 2.3% hits. AID 504467; also: potency is read from the fitted curve at half-maximal effect; nearly all actives have a fitted effect of over 55% in size
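Overnight (16 hr) co-exposure of 2,000 cells/well to 5-fluorouridine and compound at 37 °C preceded detection. Luciferase was quantified via ONE-Glo luminescence; loss of signal denotes inhibition.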
Numbers without * were called inactive. Unless noted, calls follow the shape of the dose curve; as a rule, active = well fitted curve in the direction sought with a large enough effect; inconclusive = small, poorly fitted or top-dose-only effect, or another doubt; inactive = no such curve, though single readings can be large; an effect the other way counts as inactive or inconclusive. Unless noted, % is scaled to controls: 0 for no effect and ±100 for the full control effect.

`O=C(CCSCCc1ccccn1)Nc1ccc(Cl)cc1` gave DT40 TDP1 no CPT -18.1% and TDP1 cell CPT -18.0%.
`c1coc(-c2nc3ccccn3c2Nc2ccc3c(c2)OCCO3)c1` gave DT40 TDP1 no CPT -91.5% and TDP1 cell CPT inconclusive.
CCCCNC(=O)C[C@@H]1C[C@@]2(C(=O)OCC)CCC=C2N(Cc2ccc(Cl)cc2Cl)C1=O was read as DT40 TDP1 no CPT 16.4µM*, IL-1B inflam inh inconclusive, HT1080NT lethal inconclusive, HT1080 IDH1KD tx inconclusive and TDP1 cell CPT inconclusive.
`Clc1ccccc1-c1cc2nc(NCCCn3ccnc3)ccn2n1` gave DT40 TDP1 no CPT -1.4%, IL-1B inflam inh -21.0, HT1080NT lethal -18.4%, HT1080 IDH1KD tx -4.2% and TDP1 cell CPT -2.9%.
COc1ccc(CCn2nnc3ccccc3c2=O)cc1OC was read as DT40 TDP1 no CPT inconclusive, IL-1B inflam inh -9.3, HT1080NT lethal 15.9%, HT1080 IDH1KD tx 19.4% and TDP1 cell CPT -23.9%.
Screening FC(F)(F)C(Oc1nc(Nc2ccc(Cl)cc2)nc(N2CCOCC2)n1)C(F)(F)F returned DT40 TDP1 no CPT 20.6µM*, IL-1B inflam inh -76.0*, HT1080NT lethal inconclusive, HT1080 IDH1KD tx -4.9%, TDP1 cell CPT inconclusive and ELG1 DNA repair inconclusive.
For Cn1c(=O)oc2cc(S(=O)(=O)CCC(=O)NCc3ccc(Cl)cc3)ccc21 the results were DT40 TDP1 no CPT -10.7% and TDP1 cell CPT -5.2%.
`Nc1ccc(N2CCN(C(=O)c3ccco3)CC2)cc1` gave DT40 TDP1 no CPT 18.4µM*, IL-1B inflam inh 5.8, HT1080NT lethal -6.0%, HT1080 IDH1KD tx -18.0%, TDP1 cell CPT 15.8µM* and ELG1 DNA repair 14.8%.
For CCCNC(=S)NCc1ccc(Cl)cc1 the results were DT40 TDP1 no CPT inconclusive, IL-1B inflam inh -4.4, HT1080NT lethal -4.2%, HT1080 IDH1KD tx -0.7%, TDP1 cell CPT inconclusive and ELG1 DNA repair 17.0%.
For COc1ccc(N2C(=O)CSC23C(=O)N2CCCc4cccc3c42)cc1 (configuration not stated) the results were DT40 TDP1 no CPT -3.0%, IL-1B inflam inh -7.1, HT1080NT lethal 2.8%, HT1080 IDH1KD tx -7.7%, TDP1 cell CPT -29.8% and ELG1 DNA repair 4.9%.
For COc1ccccc1CN1CCCC2(CCN(S(=O)(=O)c3ccccc3)CC2)C1 the results were DT40 TDP1 no CPT -7.8% and TDP1 cell CPT -2.6%.
Screening COc1ccc(NC(=O)c2cc3ccccc3o2)cc1S(=O)(=O)N1CCCCC1 returned DT40 TDP1 no CPT inconclusive, IL-1B inflam inh -7.6, HT1080NT lethal -5.6%, HT1080 IDH1KD tx -20.4%, TDP1 cell CPT inconclusive and ELG1 DNA repair 20.6µM*.
Screening Cc1cccc(C)c1N=C1SC(CC(=O)Nc2c(C)cccc2C)C(=O)N1CCc1ccccn1 (configuration not stated) returned DT40 TDP1 no CPT 16.4µM*, IL-1B inflam inh inconclusive, HT1080NT lethal -6.0%, HT1080 IDH1KD tx -8.5%, TDP1 cell CPT inconclusive and ELG1 DNA repair -0.8%.
For CCn1nc(C)c(CNC(=O)c2cc(COc3cncc(Cl)c3)on2)c1C the results were DT40 TDP1 no CPT inconclusive, IL-1B inflam inh 17.6, HT1080NT lethal -1.5%, HT1080 IDH1KD tx -3.1%, TDP1 cell CPT inconclusive and ELG1 DNA repair inconclusive.
Screening COc1ccc(C(C(=O)NCC2CCCO2)N(Cc2ccccc2)C(=O)CNC(=O)c2ccco2)cc1OC (configuration not stated) returned DT40 TDP1 no CPT -13.9%, IL-1B inflam inh 117.5, HT1080NT lethal -1.8%, HT1080 IDH1KD tx -1.3%, TDP1 cell CPT -0.4% and ELG1 DNA repair 4.1%.
For Brc1ccc2c(c1)C(c1ccc(N3CCOCC3)cc1)=NNC(c1cccs1)=N2 the results were DT40 TDP1 no CPT 20.6µM*, IL-1B inflam inh -28.0, HT1080NT lethal -4.3%, HT1080 IDH1KD tx -18.1%, TDP1 cell CPT inconclusive and ELG1 DNA repair inconclusive.
Screening CCOC(=O)C1CCCN(C(=O)c2ccc3c(c2)sc2nc(-c4cccc(OC)c4)cn23)C1 (configuration not stated) returned DT40 TDP1 no CPT 14.6µM* and TDP1 cell CPT 18.4µM*.
Screening Cc1ccc(CNC(=O)c2ccc(N3CCC4(CC3)CC(c3cccc(Br)c3)=NO4)c(N)c2)cc1 returned DT40 TDP1 no CPT 5.8µM*, IL-1B inflam inh 18.8, HT1080NT lethal -6.2%, HT1080 IDH1KD tx -0.5%, TDP1 cell CPT 6.51µM* and ELG1 DNA repair -17.1%.
`COc1ccc(C2=Nc3ccccc3N(C(=O)c3ccc4ncccc4c3)C2C(=O)NC2CCCC2)cc1` (configuration not stated) gave DT40 TDP1 no CPT 9.2µM*, IL-1B inflam inh -6.1, HT1080NT lethal inconclusive, HT1080 IDH1KD tx inconclusive and TDP1 cell CPT 8.2µM*.
Screening CCOC(=O)Cc1csc(/N=C/c2c(O)n(-c3ccccc3C(F)(F)F)c(=O)c3ccccc23)n1 returned DT40 TDP1 no CPT inconclusive, IL-1B inflam inh 32.3, HT1080NT lethal -1.5%, HT1080 IDH1KD tx -11.8%, TDP1 cell CPT 20.6µM* and ELG1 DNA repair 13µM*.
Screening CCCCCN1CC(=O)N2Cc3[nH]c4ccccc4c3C[C@H]2C1=O returned DT40 TDP1 no CPT -15.3%, IL-1B inflam inh -58.9*, HT1080NT lethal 13.3%, HT1080 IDH1KD tx -4.9%, TDP1 cell CPT -15.7% and ELG1 DNA repair -3.5%.
O=CNc1cc(-c2ccc(C(=O)NC3CC3)cc2)cn2c(-c3ccccc3)cnc12 was read as DT40 TDP1 no CPT 7.31µM*, IL-1B inflam inh inconclusive, HT1080NT lethal 6.51µM*, HT1080 IDH1KD tx 5.8µM* and TDP1 cell CPT 10.3µM*.
